PubChem BioAssay
Calls of active or inactive are those of the source.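 Rule for the calls, unless noted: active = NADPH fluorescence slope more negative than the mean of all samples by about 3 SD, 99.7% confidence; inactive = the rest.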

How the values were obtained:
[1] = inhibitors of TNFa-induced NFkB p65 translocation, primary screen, imaging, HUVEC, MLSMR starter and 10KST1 sets (AID 438;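 active = inhibition above 20% together with a positive visual image hit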;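 note: compound added about 3h40 before a 20 min TNFalpha stimulation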;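 for inhibition: signal is the nuclear over cytoplasmic p65 intensity ratio per well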); details: HUVEC TNFa-induced p65 nuclear translocation; cell count: measured here: nuclei count (cytotoxicity indicator), at 2.08 µM; inhibition: at 2 µM, stronger effect = higher value, 0% TNFa-plus-vehicle, 100% no-TNFa wells
[2] = inhibitors of mutant huntingtin aggregation, primary screen, imaging, exon1htt(103Q)mCFP cells, high-content imaging (AID 483;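 active = visual image review flags a hit and inhibition of aggregation exceeds 20%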;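 note: compound exposure lasted 3 days before fixation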;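 for nuclei count: percent of the per-plate median nuclei count of sample wells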); details: exon1htt(103Q)mCFP cell line, aggregate imaging, at 2 µM; inhibition of aggregation: stronger effect = higher value; nuclei count: measured here: cell count, toxicity
[3] = inhibitors of E-selectin induction by TNFa, primary screen, imaging, HUVEC, immunofluorescence, MLSMR starter and 10KST1 sets (AID 487;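 active = visually confirmed hit in the image check and inhibition above 20%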;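 for inhibition: signal is fraction of cell area covered by stained E-selectin grains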;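 for nuclei count: 100% = median nuclei count of all wells on the same plate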); details: HUVEC TNFalpha-induced E-selectin immunofluorescence imaging, at 2 µM; inhibition: stronger effect = higher value; nuclei count: measured here: cell number, toxicity
[4] = target: Voltage-gated potassium channel subunit beta-2 (Rattus norvegicus) (UniProt P62483); assay: KvBeta enzyme negative modulators, primary screen, biochemical, NADPH fluorescence (AID 622;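 active = fluorescence slope higher than the sample average by over 3 SD, cut at about -0.22 in these data, passing the limit was not always enough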;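 note: slope of raw intensity against log time taken from 70 to 1610 s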); details: recombinant KvBeta, 4-cyanobenzaldehyde reduction, at 10 µM, stronger effect = higher value
[5] = target: Voltage-gated potassium channel subunit beta-2 (Rattus norvegicus) (UniProt P62483); assay: KvBeta positive modulators, primary screen, biochemical, NADPH fluorescence (AID 623); details: Recombinant KvBeta, NADPH fluorescence decrease slope, 10 min; at 10 µM; stronger effect = lower value;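 note: fluorescence intensity change per second fitted from 20 to 320 s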
[6] = target: Alpha-2C adrenergic receptor (Homo sapiens) (UniProt P18825); assay: modulators of alpha2C/GIRK thallium flux, primary screen, cell-based, HEK293 alpha2C/GIRK1/2 (AID 624;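 active = fluorescence slope after compound addition differing from the mean of all screened samples at 99.7% confidence, in either direction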;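 note: slope of fluorescence ratio to pre-addition baseline per second over 15 to 24 s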); details: thallium flux BTC fluorescence, at 10 µM, actives lie on both sides
[7] = inhibitors of Sendai virus-induced IRF3 signaling, primary screen, TLR/RLR signaling modifier project, cell-based, Sendai virus stimulus, luciferase, 10K MLSCN set (AID 602276;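 active = inhibition at or above 50% at 10 µM; inactive = inhibition below 50%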;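 note: firefly luciferase from ISG56 promoter only with Renilla not read in this screen; 0% = Sendai virus plus DMSO and 100% = medium plus DMSO without virus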); details: HEK293 RL24 IRF3 luciferase reporter, at 10 µM, stronger effect = higher value
[8] = inhibitors of poly I:C-induced TLR3 signaling, primary screen, cell-based, poly I:C stimulus, luciferase, 10K MLSCN set (AID 602277;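 active = inhibition of the reporter signal at or above 50%; inactive = inhibition below 50%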); details: HEK293-TLR3 RL24 IRF3 luciferase reporter, at 10 µM, stronger effect = higher value

Chain of Voltage-gated potassium channel subunit beta-2 (Rattus norvegicus) (P62483 whole entry, looked up): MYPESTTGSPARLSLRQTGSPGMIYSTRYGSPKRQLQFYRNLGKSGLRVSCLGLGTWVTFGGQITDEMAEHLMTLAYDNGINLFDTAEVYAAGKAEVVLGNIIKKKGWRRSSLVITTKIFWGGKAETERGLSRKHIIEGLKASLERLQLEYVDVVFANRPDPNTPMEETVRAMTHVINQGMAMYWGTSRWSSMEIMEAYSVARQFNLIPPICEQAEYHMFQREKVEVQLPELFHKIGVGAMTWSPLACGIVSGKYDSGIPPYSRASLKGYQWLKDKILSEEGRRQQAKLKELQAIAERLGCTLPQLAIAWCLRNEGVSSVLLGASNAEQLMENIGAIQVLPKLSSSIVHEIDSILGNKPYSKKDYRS
Chain of Alpha-2C adrenergic receptor (Homo sapiens) (P18825 whole entry, looked up): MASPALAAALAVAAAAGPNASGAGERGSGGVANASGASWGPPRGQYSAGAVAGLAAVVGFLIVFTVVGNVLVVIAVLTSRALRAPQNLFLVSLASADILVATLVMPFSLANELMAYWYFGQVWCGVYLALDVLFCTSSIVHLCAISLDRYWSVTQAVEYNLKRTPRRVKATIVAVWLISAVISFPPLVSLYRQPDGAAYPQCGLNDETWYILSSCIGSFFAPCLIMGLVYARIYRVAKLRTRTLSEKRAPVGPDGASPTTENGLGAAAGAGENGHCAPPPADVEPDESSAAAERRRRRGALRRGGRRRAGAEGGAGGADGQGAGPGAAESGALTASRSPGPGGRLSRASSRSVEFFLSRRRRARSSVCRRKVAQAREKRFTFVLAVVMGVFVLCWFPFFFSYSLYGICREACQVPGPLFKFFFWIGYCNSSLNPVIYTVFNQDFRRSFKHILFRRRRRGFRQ

SMILES	cell count [1]	inhibition [1]	inhibition of aggregation [2]	nuclei count [2] [%]	inhibition [3]	nuclei count [3] [%]	fluorescence slope [4]	NADPH fluorescence slope [5]	slope [6]	inhibition [7]	inhibition [8]
Cc1cccc(-c2cc3nc4c(c(N5CCOCC5)n3n2)CCCC4)c1	621	-7.5% (inactive)	1.5% (inactive)	107	-74.2% (inactive)	101	-0.399 (inactive)	1e-05 (inactive)	0.00597 (inactive)	-9.84% (inactive)	33.5% (inactive)
CCc1ccccc1OCCCCCNCCO	459	3.9% (inactive)	28.4% (inactive)	87.2	53% (inactive)	85.2	-0.303 (inactive)	-1e-05 (inactive)	0.00576 (inactive)	10.8% (inactive)	31.9% (inactive)
O=C(O)CCn1c(=O)c2ccccc2c2ccccc2c1=O	557	1% (inactive)	-13.6% (inactive)	118	10.2% (inactive)	101	-0.537 (inactive)	7e-06 (inactive)	0.00528 (inactive)	-4.94% (inactive)	-9.95% (inactive)
CC(=O)c1ccccc1Oc1nc(CN2CCOCC2)nc2scc(-c3cccs3)c12	330	-5.7% (inactive)	13.6% (inactive)	99.2	-50.4% (inactive)	109	-0.478 (inactive)	-1.8e-05 (inactive)	0.00384 (inactive)	7.86% (inactive)	37.7% (inactive)
COc1ccc(OCC(=O)N2CCN(C(=O)COc3ccc(Br)cc3)CC2)cc1	665	-28.3% (inactive)	-4% (inactive)	108	-13.6% (inactive)	103	-0.486 (inactive)	-3.9e-05 (inactive)	0.00463 (inactive)	18% (inactive)	20.9% (inactive)
CC1=C(C(=O)Nc2ccc(F)cc2)C(c2cccc(C)c2)n2nc(CCCO)nc2N1 (stereo not drawn)	784	-3.5% (inactive)	6.5% (inactive)	88.4	-32.3% (inactive)	133	-0.405 (inactive)	-1.6e-05 (inactive)	0.00457 (inactive)	13.9% (inactive)	41.1% (inactive)
CC1CCN(S(=O)(=O)c2cn(CC(=O)N3CCN(C)CC3)c(=O)c3ccccc23)CC1	278	-8.5% (inactive)	-2.7% (inactive)	91.6	-28.3% (inactive)	121	-0.604 (inactive)	5.5e-06 (inactive)	0.00569 (inactive)	0.28% (inactive)	17.6% (inactive)
Oc1ccc(Cl)cc1-c1cc(-c2ccccc2)n[nH]1	524	-11.4% (inactive)	26.3% (inactive)	81.5	-6.5% (inactive)	80.2	-0.557 (inactive)	-1.3e-05 (inactive)	0.00732 (inactive)	-23.7% (inactive)	-37% (inactive)
COc1ccccc1Oc1ccc(S(=O)(=O)N2CCOCC2)cc1S(=O)(=O)N1CCOCC1	242	2.9% (inactive)	24.3% (inactive)	106	-142% (inactive)	132	-0.377 (inactive)	5.2e-07 (inactive)	0.00572 (inactive)	10% (inactive)	1.69% (inactive)
CCn1c(=O)c(C(=O)NCCc2ccccc2)c(O)c2ccccc21	724	-0.3% (inactive)	-18.1% (inactive)	96.4	-9.2% (inactive)	104	-0.302 (inactive)	-2.8e-06 (inactive)	0.0106 (inactive)	18.3% (inactive)	12.5% (inactive)
CN(Cc1ccccc1)C(=O)CNC(=O)Cn1cnc2ccccc2c1=O	773	1.1% (inactive)	-13.9% (inactive)	95.7	-18.9% (inactive)	111	-0.602 (inactive)	-2.5e-06 (inactive)	0.00729 (inactive)	4.6% (inactive)	10.1% (inactive)
OCc1cn(-c2ccccc2)nc1-c1ccc2c(c1)OCCO2	438	4.2% (inactive)	-10.7% (inactive)	99.4	-84% (inactive)	112	-0.532 (inactive)	-4.4e-05 (inactive)	0.00702 (inactive)	-51.8% (inactive)	-135% (inactive)
COc1ccc(C(=O)Oc2c(CN3CCOCC3)cc(Cl)c3cccnc23)cc1OC	601	-2.4% (inactive)	-3.9% (inactive)	100	-53.1% (inactive)	111	-0.533 (inactive)	-2.5e-05 (inactive)	0.00812 (inactive)	-3.08% (inactive)	30.9% (inactive)
Cc1c(C#N)sc2nc(-c3ccccc3)nc(N3CCCC3)c12	388	-8.7% (inactive)	-28.2% (inactive)	99.9	-50% (inactive)	130	-0.236 (inactive)	-1.1e-05 (inactive)	0.011 (active)	16.9% (inactive)	26% (inactive)
CCOc1ccc(OCc2cccc(C(=O)N3CCCC3)c2)cc1	488	0% (inactive)	-4.9% (inactive)	103	3.3% (inactive)	106	-0.423 (inactive)	-3.1e-05 (inactive)	0.00502 (inactive)	-43% (inactive)	-105% (inactive)
COc1nc(OC)nc(N2CCC(C(=O)NCc3cccs3)CC2)n1	559	-15% (inactive)	-22.8% (inactive)	112	-1.7% (inactive)	107	-0.528 (inactive)	-4.4e-05 (inactive)	0.00626 (inactive)	-3.8% (inactive)	-2.92% (inactive)
Cc1cc(C)n(-c2nc3sc4c(c3c3nnc(SCC(N)=O)n23)CC(C)(C)OC4)n1	368	6.9% (inactive)	-7.7% (inactive)	88.2	-4.5% (inactive)	116	-0.318 (inactive)	3.6e-06 (inactive)	0.00476 (inactive)	6.12% (inactive)	10.9% (inactive)
CCN(CC)CCN1C(=O)C(=O)/C(=C(/O)c2c(C)[nH]c(C(=O)OC)c2C)C1c1ccccc1OC (stereo not drawn)	280	1% (inactive)	-20.7% (inactive)	109	-11.7% (inactive)	101	-0.454 (inactive)	-4.2e-05 (inactive)	0.00204 (inactive)	7.54% (inactive)	34.9% (inactive)
O=C(Cn1ncc2c(=O)oc3ccccc3c21)NCC1CCCO1 (stereo not drawn)	725	6.6% (inactive)	-2.2% (inactive)	111	-40.1% (inactive)	125	-0.61 (inactive)	-1.2e-05 (inactive)	0.0073 (inactive)	4.27% (inactive)	9.41% (inactive)
CCC(C)Nc1nc2c(c(=O)n(C)c(=O)n2C)n1Cc1ccc(F)cc1 (stereo not drawn)	436	14.8% (inactive)	9.6% (inactive)	100	-18.5% (inactive)	106	-0.617 (inactive)	-3.2e-05 (inactive)	0.00579 (inactive)	15.9% (inactive)	23.7% (inactive)
O=C(COC(=O)C1CC(=O)N(c2ccccc2)C1)c1ccccc1 (stereo not drawn)	603	2.4% (inactive)	-21% (inactive)	99.9	-21% (inactive)	123	-0.604 (inactive)	-2.9e-05 (inactive)	0.00601 (inactive)	-13.2% (inactive)	-4.16% (inactive)
Cc1nnc(SCC(=O)N2CC(=O)Nc3ccccc32)n1-c1ccccc1	502	-4.7% (inactive)	-14.7% (inactive)	102	-190% (inactive)	134	-0.483 (inactive)	-3.9e-05 (inactive)	0.00543 (inactive)	19.7% (inactive)	22.4% (inactive)
COc1ccc(C(O)C(CN2CCOCC2)c2ccccc2)cc1F (stereo not drawn)	337	-1.6% (inactive)	-2.1% (inactive)	102	-20.8% (inactive)	104	-0.493 (inactive)	1.8e-06 (inactive)	0.0062 (inactive)	13.7% (inactive)	17.9% (inactive)
COc1cccc(-n2c(SC3CCOC3=O)nc3ccccc3c2=O)c1 (stereo not drawn)	387	2.4% (inactive)	-18% (inactive)	101	7.5% (inactive)	108	-0.435 (inactive)	-5.4e-06 (inactive)	0.00493 (inactive)	2.92% (inactive)	18.7% (inactive)
Cc1ccc(-c2nn(C)c(=O)c3ccccc23)cc1S(=O)(=O)NCCN1CCOCC1	325	5% (inactive)	13.3% (inactive)	100	-24.7% (inactive)	113	-0.468 (inactive)	4.7e-05 (inactive)	0.00544 (inactive)	-17.1% (inactive)	3.02% (inactive)
O=C(CCc1nc2ccccc2[nH]1)Nc1ccc2c(c1)OCO2	310	-9.6% (inactive)	23.8% (inactive)	111	-68.2% (inactive)	111	-0.347 (inactive)	1.4e-05 (inactive)	0.00426 (inactive)	-10.7% (inactive)	-26.2% (inactive)
Cc1cc(NC(=O)c2cccc(S(=O)(=O)N3CC(c4ccccc4)CC3=O)c2)no1 (stereo not drawn)	873	-1.2% (inactive)	2.3% (inactive)	107	-44.9% (inactive)	121	-0.562 (inactive)	-5.1e-05 (inactive)	0.00664 (inactive)	8.54% (inactive)	25.9% (inactive)
COC(=O)Oc1c(Br)c(=O)oc2ccccc12	594	7.7% (inactive)	-8.6% (inactive)	99.4	-49.4% (inactive)	110	-0.443 (inactive)	-3.2e-05 (inactive)	0.00521 (inactive)	-15.5% (inactive)	-23.7% (inactive)
